High-throughput results deposited in PubChem by National Center for Advancing Translational Sciences (NCATS).
Hits are enriched below; roughly 11% of the tested compounds scored in any of these assays.
G9a block = blocks human histone lysine methyltransferase G9a. 8.8% of 350,000 active. AID 504332. G9a H3K9 monomethylation, AlphaScreen, 2 h. Q96KQ7. Potency, µM (highest dose often 102 µM), for the others: at the top dose activity, negative = inhibition, usual class: inhibitors; note: % is set by controls: 0 for no effect and ±100 for the full control effect; nearly all actives have a fitted effect of over 75% in size
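Signal arises when biotinylated H3K9 peptide, once monomethylated, bridges streptavidin donor and antibody-captured acceptor beads. Enzyme at 20 nM was preincubated 15 min with test compounds; peptide 500 nM and SAM 20 uM then reacted for 2 h.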
L3MBTL1 block = blocks human L3MBTL1; Q9Y468; AlphaScreen L3MBTL1–H3K9me1 peptide binding; Potency, µM (titrated, usually from 57.1 µM), for inactives: top-dose activity, negative = inhibition, actives largely listed as inhibitors; 0.66% of 230,000 active; note: % is set by controls: 0 for no effect and ±100 for the full control effect; nearly all actives have a fitted effect of over 60% in size
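L3MBTL1 50 nM + b-AHA-H3(1-15)K9me1 75 nM, 30 min RT; compound added, 30 min RT; streptavidin donor/Ni-chelate acceptor beads 10 ug/mL each final, 30 min RT dark; AlphaScreen read.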
BAZ2B inh = BAZ2B (human) inhibition. Q9UIF8. AlphaScreen BAZ2B-H3K14Ac peptide displacement. Potency, µM (series often up to 114 µM), inactives show at the highest dose activity change, negative = inhibition, most hits filed as inhibitors. 4.4% of 360,000 active; note: % is set by controls: 0 for no effect and ±100 for the full control effect; nearly all actives have a fitted effect of over 60% in size
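In this displacement format the biotinylated H3(5-23) peptide acetylated at Lys14 serves as ligand at 50 nM, with BAZ2B at 50 nM in PBS pH 7.4 containing 0.01% Tween-20. Donor and acceptor beads are 10 ug/mL final.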
HP1b binding inh = HP1-beta chromodomain-methylated histone interaction inhibition. AID 540317. AlphaScreen HP1-beta / biotin-H3K9me3 peptide binding. Potency, µM (top dose mostly 114 µM), inactives show at the highest dose activity change, negative = inhibition, hits mostly inhibitors. 0.56% of 390,000 active. P83916; note: nearly all actives have a fitted effect of over 70% in size
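Compound inhibition of the preformed complex between 50 nM HP1-beta and 50 nM biotinylated H3K9me3 peptide was read by AlphaScreen. Buffer was PBS pH 7.4 with 0.01% Tween-20. Incubations ran 30 min at room temperature, with 10 ug/mL donor/acceptor beads.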
JMJD2A Tudor = inhibitors of human JMJD2A Tudor domain; AlphaScreen JMJD2A-Tudor / H3K4me3 peptide binding; Potency, µM (top dose mostly 114 µM), for the others: at the top dose activity change, negative = inhibition, usual class: inhibitors; 4.4% of 390,000 active; AID 504339; note: % is set by controls: 0 for no effect and ±100 for the full control effect; nearly all actives have a fitted effect of over 50% in size
* hit, by the source's call; ? = inconclusive; · = no result given; ! = not active in a repeat; [ ] = remark or other dose. Calls come from the whole dose curve; as a rule, active = well fitted inhibition curve with a large enough effect; inconclusive = small, poorly fitted or top-dose-only effect; inactive = no such curve, though single readings can be large or run the other way. Potency is the fitted concentration of half-maximal effect.

SMILES	G9a block	L3MBTL1 block	BAZ2B inh	HP1b binding inh	JMJD2A Tudor
COc1ccc(NC(C)=O)cc1NC(C)C(=O)Nc1ccc(F)cc1 (configuration not stated)	-17%[12.7 µM]	·	-7%	38%	-10%
Cc1ccccc1-n1c(-c2ccc(Br)o2)n[nH]c1=S	·	·	·	21%	25µM*
C#CCOCCOCCOCCNc1nc(N2CCN(C(=O)[C@H](CCCN=C(N)N)n3cc(C(N)[C@@H](C)CC)nn3)CC2)nc(N2CCN(C(=O)[C@H](CC(N)=O)n3cc([C@@H](N)C(C)C)nn3)CC2)n1 (some centres not stated)	·	-2%	·	16%	79µM*
O=C(O)c1cc(-c2c[nH]c3ccccc23)nc2cc3ccccc3cc12	·	·	-14%	·	·
O=C(Nc1nc2ccccc2s1)c1ccc(N2CCCCC2)c([N+](=O)[O-])c1	?	-22%	10µM*	-26%	?
COc1cc(C(=O)OCC(=O)N2CCOCC2)c([N+](=O)[O-])cc1OC	?	·	-3%	48%	-1%
O=C(c1cccc(N2C(=O)c3ccccc3C2=O)c1)N1CCCCCC1	22µM*	·	?	44%	0%
CNC(=O)c1ccc2nc(Cc3ccccc3)oc2c1	7%[59 µM]	·	-10%	7%[57 µM]	-5%
CC(C)CCNC(=O)c1onc(CSc2ccccn2)c1C(=O)NCCC(C)C	·	·	·	44%	35µM*
O=C1CN(C(=O)COc2ccc(Br)cc2)c2ccccc2N1	2%	-10%	-20%	27%	-24%
CC1CCC2(CC1)Nc1ccccc1C(=O)N2c1ccccc1 (configuration not stated)	71µM*	·	5%	19%	-15%
Cc1ccc(C)c(S(=O)(=O)ON2C(=O)c3ccccc3C2=O)c1	7.9µM*	15%	-6%	32µM*	?
COc1cc2c(cc1OC)C(COc1ccc3c(C)cc(=O)oc3c1)N(C(=O)c1ccccc1F)CC2 (configuration not stated)	7%[59 µM]	·	-4%	25%	3%
COc1ccccc1CCNC(=O)C(=O)NCC(c1ccco1)S(=O)(=O)c1ccc(F)cc1 (configuration not stated)	4%[59 µM]	·	0%	23%	3%
O=C1C(Cl)=C(NCCc2ccccc2)C(=O)c2ccccc21	·	·	·	?	0.79µM*
CCc1nc(C)cn1S(=O)(=O)c1cc(C)c(OC)cc1C	50µM*	·	-3%	39%	-3%
Cc1ccc(C(=O)c2c3ccc(C(F)(F)F)cc3[n+]([O-])n2CCC(N)=O)cc1	·	-2%	-4%	15%	-30%
O=C(Nc1ccc2nc3n(c(=O)c2c1)CCCCC3)c1ccccn1	25µM*	8%	-27%	9%	-24%
CCC(C)CCCCC(=O)NC(CCN)C(=O)NC(C(=O)NC(CCN)C(=O)NC1CCNC(=O)C(C(C)O)NC(=O)C(CCN)NC(=O)C(CCN)NC(=O)C(CC(C)C)NC(=O)C(Cc2ccccc2)NC(=O)C(CCN)NC1=O)C(C)O (configuration not stated)	-43%[2.33 µM]	·	·	·	·
Cc1cccc(N2C(=O)CSC23C(=O)N(C)c2ccccc23)c1 (configuration not stated)	?	·	-10%	37%	-11%
COc1ccc2c(c1)Sc1ccccc1N2	3.5µM*	?	20µM*	28µM*	40µM*
CC(/C=N/n1c(-c2cccnc2)n[nH]c1=S)=C\c1ccccc1	0.89µM*	-5%	?	17%	20µM*
CC1(C)CC(=O)C(/C=N/n2cnc3ccccc3c2=O)=C(O)C1	8%[2.33 µM]	·	50µM*	34%	40µM*
CC1CCCCN1CCn1c(=S)[nH]c2ncccc2c1=O (configuration not stated)	?	-4%	-25%	-2%	40µM*
Cc1ccc(N2C(S)=C(C#N)C(=O)NC2c2ccco2)cc1 (configuration not stated)	28µM*	18%	-17%	20%	-21%
SMILES	G9a block	L3MBTL1 block	BAZ2B inh	HP1b binding inh	JMJD2A Tudor
Cc1cccn2c(=O)c3cc(C#N)c(=O)n(-c4nnc(SCc5ccccc5F)s4)c3nc12	31%[59 µM]	·	0%	58%	13%
COc1ccc(C)cc1NC(=O)C(NC(=O)c1cc(OC)c(OC)c(OC)c1)C(C)C (configuration not stated)	1%	4%	·	?	40µM*
COc1ccccc1NCC(O)Cn1c2ccccc2c2ccccc21 (configuration not stated)	?	·	40µM*	?	40µM*
CCN(CCN(C)C)C(=O)c1ccc2c(c1NCCO)C(=O)c1ccccc1C2=O	16µM*	·	50µM*	?	-28%
CCOC(=O)C1=C(N)Oc2ccc(Br)cc2C1C(C#N)C(=O)OCC (configuration not stated)	20%[59 µM]	·	·	·	·
Cc1cc(C(C2C(=O)CC(C)(C)CC2=O)C2C(=O)CC(C)(C)CC2=O)cc(C)c1OC(F)F	32µM*	·	-12%	4%	-25%
CC(C)(C)C(=O)Nc1nc(=S)ss1	?	·	-9%	-20%	-20%
CCOC(=O)c1c(C2COc3ccccc3O2)csc1N (configuration not stated)	50µM*	·	?	-16%	?
COc1cccc(/C=N/NC(=O)C(=O)NCc2ccco2)c1O	2%	?	3%	27%	?
Cc1cc(S(=O)(=O)ON2C(=O)c3ccccc3C2=O)ccc1F	7.1µM*	·	-26%	?	79µM*
CC12CCC(C(=O)Nc3ccncc3)(CC1O)C2(C)C (configuration not stated)	-10%	·	3%	32%	-6%
Oc1ccc(/C=N/N2CCN(C3c4ccccc4-c4ccccc43)CC2)cc1O	·	-10%	40µM*	50µM*	40µM*
Cc1c(C(=O)NC(=S)Nc2ccc(NC(=O)c3cccs3)cc2)oc2ccccc12	1.4µM*	-10%	50µM*	33%	-7%[11.4 µM]
Cc1ccc(S(=O)(=O)n2nc(C)c(S(=O)(=O)N3CCCCC3)c2C)cc1	45µM*!	·	-31%	35%	-6%
CC(Oc1cccc(Cl)c1)C(=O)Nc1ccc(S(=O)(=O)N(C)C2CCN(C)CC2)cc1 (configuration not stated)	-1%[12.7 µM]	-9%	-4%	6%	-14%
CCn1ccnc1CNCc1ccc(OCC(O)CN(C)Cc2ccccc2)cc1 (configuration not stated)	·	-16%	?	8%	?
O=C(Cn1cc(C(=O)c2cccs2)c2ccccc21)Nc1ccc(Br)cc1	-9%[59 µM]	·	-4%	9%	-5%
CCOC(=O)c1c(N)sc(C(=O)OCCOC)c1C	11µM*	-25%	-20%	?	-22%[57.1 µM]
CCc1noc(C)c1C(=O)Nc1cc(S(=O)(=O)N2CCCCC2)ccc1N(C)C	?	-3%	6%	7%	-19%
Cc1cc(Nc2cccc(Br)c2)n2c(nc3ccccc32)c1C#N	?	·	?	17%	-18%
COc1cc(CNCc2ccccn2)ccc1OCc1ccc(Cl)cc1	9%[59 µM]	-29%	?	18%	25µM*
COc1cc2nc(Cl)nc(N3CCN(C)CC3)c2cc1OC	?	·	2%	·	·
Cc1ccc(C(=O)c2cn(CC(=O)NCc3ccccc3Cl)c3nc(C)ccc3c2=O)cc1	-25%[59 µM]	·	10%[57.1 µM]	30%	-8%
Cc1cccc(C)c1OCc1nc2c3cnn(-c4ccccc4Br)c3ncn2n1	-29%[59 µM]	·	-6%	24%	-4%
COc1cccc2sc3ccc(C#CC4(N)CCCCC4)cc3c(=O)c12	·	-3%	-13%	36%	-29%
CCC(C)c1ccccc1N1CC(C(=O)N(C)CC(=O)Nc2cccc(F)c2)CC1=O (configuration not stated)	1%[0.501 µM]	-10%	-15%	32%	4%
